Assay outcomes (PubChem BioAssay)
KDM5B inhibitor: blocks human KDM5B histone demethylase activity | Q9UGL1 | KDM5B demethylase, FDH-coupled NADH fluorescence (FDH is formaldehyde dehydrogenase) | Potency, µM (series often up to 57.7 µM), actives largely listed as inhibitors | 220,000 tested, 2.6% active; active means well fitted inhibition curve with a large enough effect; further: 0% is about no effect; nearly all actives have a fitted effect of over 70% in size
Target sequence (Q9UGL1 whole entry, looked up): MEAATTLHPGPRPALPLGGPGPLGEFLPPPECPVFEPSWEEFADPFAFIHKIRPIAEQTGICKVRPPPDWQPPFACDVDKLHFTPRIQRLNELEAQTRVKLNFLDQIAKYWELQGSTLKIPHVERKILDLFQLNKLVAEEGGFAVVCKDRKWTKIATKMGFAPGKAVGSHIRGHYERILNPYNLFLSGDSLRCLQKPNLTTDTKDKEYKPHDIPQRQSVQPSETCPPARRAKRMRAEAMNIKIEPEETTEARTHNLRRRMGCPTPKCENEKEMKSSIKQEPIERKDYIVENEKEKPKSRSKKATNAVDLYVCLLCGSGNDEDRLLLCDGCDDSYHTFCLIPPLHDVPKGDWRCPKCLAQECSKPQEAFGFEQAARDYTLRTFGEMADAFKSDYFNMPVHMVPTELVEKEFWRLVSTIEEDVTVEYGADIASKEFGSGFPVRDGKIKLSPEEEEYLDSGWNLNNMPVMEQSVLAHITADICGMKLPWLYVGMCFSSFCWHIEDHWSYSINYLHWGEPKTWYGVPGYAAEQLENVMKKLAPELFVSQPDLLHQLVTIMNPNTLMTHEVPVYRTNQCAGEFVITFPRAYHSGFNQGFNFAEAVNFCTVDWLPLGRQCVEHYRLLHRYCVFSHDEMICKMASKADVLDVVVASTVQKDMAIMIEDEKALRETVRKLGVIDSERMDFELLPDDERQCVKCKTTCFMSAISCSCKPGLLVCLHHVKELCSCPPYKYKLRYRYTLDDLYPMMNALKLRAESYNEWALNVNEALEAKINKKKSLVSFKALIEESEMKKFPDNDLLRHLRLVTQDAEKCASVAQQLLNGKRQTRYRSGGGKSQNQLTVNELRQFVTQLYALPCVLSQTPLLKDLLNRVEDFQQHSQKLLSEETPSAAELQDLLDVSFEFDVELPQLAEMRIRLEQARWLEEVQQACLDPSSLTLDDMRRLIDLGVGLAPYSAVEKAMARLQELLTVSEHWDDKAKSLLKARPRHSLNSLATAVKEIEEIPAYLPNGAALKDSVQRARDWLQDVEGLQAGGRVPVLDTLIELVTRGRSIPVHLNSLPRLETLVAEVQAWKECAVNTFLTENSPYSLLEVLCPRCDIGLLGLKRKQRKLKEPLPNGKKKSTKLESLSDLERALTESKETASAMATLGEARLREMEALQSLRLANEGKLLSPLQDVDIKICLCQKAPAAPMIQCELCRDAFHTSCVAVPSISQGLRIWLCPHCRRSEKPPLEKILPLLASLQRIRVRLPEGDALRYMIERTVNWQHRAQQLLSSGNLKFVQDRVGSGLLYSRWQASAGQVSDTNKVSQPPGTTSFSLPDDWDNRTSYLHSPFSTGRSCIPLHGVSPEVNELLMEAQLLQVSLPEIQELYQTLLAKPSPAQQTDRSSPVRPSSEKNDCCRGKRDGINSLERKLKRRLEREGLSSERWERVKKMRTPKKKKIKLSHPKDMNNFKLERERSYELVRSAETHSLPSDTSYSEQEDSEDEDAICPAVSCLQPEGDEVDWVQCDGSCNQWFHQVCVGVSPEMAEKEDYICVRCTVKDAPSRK
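Inhibition is measured as reduced NADH fluorescence generation from FDH coupling to formaldehyde release. Truncated KDM5BΔAP at 200 nM final acts on H3K4me3 peptide (12.5 µM in substrate mix) in pH 7.5 HEPES buffer with Tween-20, 30 min, room temperature.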
The depositor's hits bear a star; i = inactive. Only a selection was taken, and hits are over-represented in it overall. Potency means the concentration at half of the fitted maximal effect.

SMILES | KDM5B inhibitor
Cn1cnnc1-c1nn(C)c2c1CN(C(=O)CCC(=O)N1CC(=O)Nc3ccccc31)CC2 | i
O=C(Nc1ccc2nc[nH]c(=O)c2c1)c1ccc(Br)cc1Cl | i
O=C(Nc1ccc(-c2nnc3n2CCCC3)cc1)C1CCCCC1 | i
O=C(CN1CCN(c2ccccc2O)CC1)N1N=C(c2cc3ccccc3o2)CC1c1ccco1 (centres undefined) | i
CCN1CCN(c2ccc(NC(=O)c3cccc(S(=O)(=O)NCc4cccs4)c3)cc2)CC1 | i
O=C(NCCc1cccnc1)c1ccc(Cl)cc1 | i
Cc1cnc(CCNC(=O)Cn2c(=O)oc3ccccc32)n1C1CCC1 | i
O=C(CN1CC2CC(C1)[C@H]1CCCC(=O)N1C2)NCCCN1CCCCC1 (some centres undefined) | i
Cc1ccc(C2=NC3(CCN(C(=O)Cc4ccc(Cl)cc4)CC3)ON2)cc1 | i
CC#CCn1cc2c3c(cccc31)[C@H](CC(C)C)N[C@H](C(=O)NC1CCCC1)C2 | i
CCCNCc1ccc(-c2cccc(Cl)c2)o1 | i
CC(C)CNc1ccc2c(n1)C(C)(C(=O)NC1CCC(O)CC1)CN(Cc1ccccc1)C2 (centres undefined) | i
Cc1cc(Cl)c2cccc(C(F)(F)F)c2n1 | i
O=C(NCc1nnc2ccc(-c3ccccc3)nn12)c1ccc(F)c(F)c1 | 28.2µM*
CCCCN1CCN(C(=O)CCc2cc3ccc(C)cc3[nH]c2=O)CC1 | i
COC(=O)[C@@H](NC(=O)c1cnc(C)cn1)C(C)C | i
CNC(=O)NC(=O)CN(CC(=O)N(C)C)CC(F)(F)F | i
CCc1ccccc1S(=O)(=O)N1C[C@@H]2C(=O)N(C(CC)c3cccs3)C(=O)[C@@H]2C1 (some centres undefined) | i
CC1CCCN(S(=O)(=O)c2ccc(NC(=O)c3cc(=O)c4cc(Cl)ccc4o3)cc2)C1 (centres undefined) | i
COc1ccc(OCC(O)Cn2c(NCCc3ccccc3)nc3c2c(=O)n(C)c(=O)n3C)cc1 (centres undefined) | i
CC(C)CNC(=O)COC(=O)c1cccc(F)c1 | i
O=C(CSc1ncnc2ccccc12)Nc1c(Cl)cccc1Cl | i
COC(=O)c1ccc2nc(C)cc(Nc3ccc(C)c(C)c3)c2c1 | i
OCC1CN(c2ncccn2)CC12CCN(Cc1cccc3[nH]ccc13)CC2 (centres undefined) | 31.6µM*
Cc1cc(C)cc(-c2ccc(CN)cc2)c1 | i
SMILES | KDM5B inhibitor
CSC(C)C(=O)Nc1ccc(Br)c(C)c1 (centres undefined) | i
Cc1n[nH]c(C)c1C(N)C(=O)N1CCN(c2ccc3nccn3n2)CC1 (centres undefined) | 28.2µM*
CC(=O)NCc1ccc(C(=O)CSc2ccc(NC(C)=O)cc2)cc1 | i
COc1ccc(OCCn2c3ccccc3n3nc(CCC(=O)O)c(=O)nc23)cc1 | i
CCN(CC(=O)NCc1cccs1)C(=O)CCCOc1ccccc1 | i
Cc1ccc(S(=O)(=O)NCCO)cc1 | i
COc1ccc(C(=O)N[C@@H]2CCC[C@@H]2C(=O)NCCCN(C)C)cn1 | i
O=C(OCc1nc2ccccc2o1)c1cccc(O)c1 | i
CC(C)c1nc2cc(NC(=O)NCc3ccccc3)ccc2o1 | i
Cc1ncc(CO)c(CN2CCCC3(Cc4ccccc4CNC3=O)C2)c1O (centres undefined) | 79.4µM*
Clc1cccc(CSc2nc3ncccc3[nH]2)c1 | i
CC(=O)NC1(C)CCN(Cc2ccccc2-c2ccc3c(ccn3C)c2)C1 (centres undefined) | 35.5µM*
O=C(c1ccccc1)N1CCC(Cc2nc(-c3ccncc3)n[nH]2)CC1 | i
CCCN1CCN(c2ccc(-c3nc(C)no3)cn2)CC1 | i
O=C(O)[C@@H]1CN(Cc2ccccc2)C[C@@H]1C(=O)N1CCN(c2ccccn2)CC1 | 22.4µM*
O=C(NCc1ccc(C(=O)N2CCCCC2)cc1)c1ccc(C(F)(F)F)cc1 | i
O=C(C1CCN(S(=O)(=O)c2ccc(Cl)cc2)CC1)N1CCCC1c1ccccc1 (centres undefined) | i
CCN(CC)Cc1ccc(CNC(=O)c2occc2C)cc1 | i
CN(c1ccccc1)c1ccc2nnc(-c3cc(C(=O)NC4CCC(O)CC4)ccn3)n2n1 (centres undefined) | i
C[C@@H]1C(=O)O[C@H]2[C@H]1CC[C@@]1(C)Cc3sc(NC(=O)CS(=O)(=O)c4ccccc4)nc3[C@@H](C)[C@H]21 | i
Cc1ccc2[nH]c(=O)c(CN(Cc3cccnc3)C(=O)c3cccnc3)cc2c1 | i
O=C(CNC(=O)NC(Cc1c[nH]c2ccccc12)C(=O)O)Nc1ccccc1 (centres undefined) | i
C(=N\N=C1c2ccccc2-c2ccccc21)/c1cccnc1 | i
COC(=O)CNC(=O)c1nc(-c2cccc(C(F)(F)F)c2)c2ccccn12 | 14.1µM*
COc1cccc(NC(=O)c2c(C)oc3nc(C)nc(N4CCCC4)c23)c1 | i
SMILES | KDM5B inhibitor
O=C1CO[C@H]2CN(c3ncccn3)C[C@H]2N1Cc1ccncc1 | 39.8µM*
CNC(=O)c1cc(-c2ccccc2O)cc2c1OCCN2Cc1cccnc1 | 31.6µM*
CCC(C)n1c(SCC(=O)Nc2cc(C)no2)nnc1-c1ccccc1 (centres undefined) | i
COCCNC(=O)c1ccc(CSc2nc3ccncc3n2Cc2ccccc2)cc1 | i
CC1=C[C@@H](CN(C)Cc2cccnc2)[C@H](C(C)C)C[C@H]1Cc1nnc(-c2ccc([N+](=O)[O-])cc2)o1 | 12.6µM*
CCc1ccc(C(=O)CCC(=O)OCc2ccc(C#N)cc2)cc1 | i
CC(=O)Nc1cc(NC(C)=O)cc(C(=O)NCC2CCCCC2)c1 | i
COc1ccccc1C1CNC(=O)c2nc(-c3cc(C(C)(C)C)[nH]n3)[nH]c2C1 (centres undefined) | i
CC(/C=C/c1ccccc1)=N\NC(=O)c1ccc(C(C)(C)C)cc1 | i
Cc1cc(C)cc(OCc2cc(=O)n3nc(C)sc3n2)c1 | i
Cc1ccc(-c2ccc3nnc(CNC(=O)c4ccc(F)c(F)c4)n3n2)cc1C | 31.6µM*
COc1cccc(N2CCN(C(=O)c3cc(NC(=O)C(C)C)cc4nc(C)ccc34)CC2)c1 | i
O=C(c1nc(-c2cccc(C(F)(F)F)c2)c2cnccn12)N1CCOCC1 | 10µM*
Cc1nc(N(C)C)ncc1C(=O)N[C@@H]1CCNC[C@H]1O | 14.1µM*
Fc1ccc(Cc2nc3nccc(-c4ccccc4)n3n2)cc1 | 28.2µM*
NC(=O)[C@@H]1CN(C(=O)COc2ccccc2)C[C@H]1COc1ccccc1 | i
Cn1nc(C(F)(F)F)c(-c2cccc(C(F)(F)F)c2)c1NC(=O)c1cccnc1 | i
FC(F)(F)c1ccc(N2C3CCC2CN(Cc2ccccc2)C3)cc1 | i
CCCC(=O)N1CCC(C(=O)Nc2cc(C)ccn2)CC1 | i
O=C(NC1CC1)c1cnn2ncccc12 | 31.6µM*
CC(C)(C)C(=O)/C(C#N)=C/c1ccccc1OCc1ccccc1Cl | i
Cc1ccc(NC(=O)C2CCCC2)cc1 | i
